PubChem BioAssay (Tox21)
A number with no mark means an inactive call. Results filed as inconclusive are left out. Entries that show only a call come without a potency. Activity calls are given as the source filed them. Unless noted, calls come from the whole dose curve; as a rule, active = well fitted curve in the direction sought with a large enough effect in the repeat runs; inconclusive = weak or mixed curves; inactive = no such curve, though single readings can be large; an effect the other way counts as inactive or inconclusive.

Key:
[1] = biological target: Thyrotropin receptor (Homo sapiens) (UniProt P16473); test: qHTS assay to identify small molecule agonists of the thyroid stimulating hormone receptor (TSHR) signaling pathway (AID 1224843; calls by dose curve; note: nearly all actives have a fitted effect of over 45% in size)
Outline: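 Using 15 concentrations per compound in triplicate, cAMP production was monitored in TSHR-HEK293 cells after 30 min compound incubation at RT; HTRF reagents followed, with fluorescence intensity recorded after 1 h.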

[2] = qHTS assay to identify small molecule agonists of H2AX (AID 1224845; active = well fitted activation curve with a large enough effect in the signal ratio in the repeat runs, not every such curve was filed as active; the % refers to the signal ratio)
Outline: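 Wild-type CHO-K1 cells plated overnight, then exposed 3 hr at 37C to compounds at 15 concentrations (0.76% DMSO). Lysed, then HTRF anti-pH2AX(S139)-cryptate/anti-H2AX-d2 detection after 24 hr at room temperature; emissions 665 and 620 nm.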

[3] = qHTS assay to identify small molecule agonists of H2AX - cell viability counter screen (AID 1224847; calls by dose curve; note: top concentration of the series differs between compounds; nearly all actives have a fitted effect of over 30% in size)
Outline: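 Wild-type CHO-K1 cells (10% FBS medium) were plated overnight at 37C, exposed to compounds at 15 concentrations for 3 hr at 37C (0.76% DMSO final), and viability was read as CellTiter-Glo luminescence after 30 min at room temperature.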

[4] = qHTS RealTime-Glo MT Cell Viability Assay in HepG2 cells - 24 hour (AID 1224867); note: nearly all actives have a fitted effect of over 50% in size
Outline: (§1)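 Luminescence read-out: viable HepG2 cells reduce a prosubstrate to a NanoLuc substrate, giving a signal proportional to live cell number. Reads taken at 0, 8, 16, 24, 32 and 40 h of compound exposure at 37 C.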

[5] = A CellTox Green Cytotoxicity Assay to monitor cytotoxicity in HEK293 cells - 0 hour (AID 1224869); note: nearly all actives have a fitted effect of over 50% in size
Outline: (§2)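 Cells (HEK293, 600/well) and dye reagent are dispensed together. After 5 h at 37 C, 23 nL compound is pinned in. Plates stay at 37 C for 40 h with fluorescence read at 0h, 8h, 16h, 24h, 32h and 40h.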

[6] = A CellTox Green Cytotoxicity Assay to monitor cytotoxicity in HEK293 cells - 40 hour (AID 1224871); note: nearly all actives have a fitted effect of over 45% in size
Outline: as §2

[7] = qHTS RealTime-Glo MT Cell Viability Assay in HEK293 cells - 16 hour (AID 1224872); note: top concentration of the series differs between compounds; nearly all actives have a fitted effect of over 50% in size
Outline: (§3)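 Nonlytic real-time viability readout: viable cells convert prosubstrate to NanoLuc substrate, giving luminescence proportional to live cell number. HEK293, 600 cells/well, compound added after 5 h, continuous culture at 37 C.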

[8] = qHTS RealTime-Glo MT Cell Viability Assay in HepG2 cells - 8 hour (AID 1224873); note: nearly all actives have a fitted effect of over 55% in size
Outline: (§4)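 HepG2 cells mixed with RealTime-Glo MT reagents (NanoLuc plus cell-permeant prosubstrate) were seeded at 600 cells/well, incubated 5 h at 37 C/5% CO2, then pinned with compounds in DMSO; nonlytic luminescence tracked viability during 40 h treatment.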

[9] = qHTS RealTime-Glo MT Cell Viability Assay in HEK293 cells - 40 hour (AID 1224874); details: RealTime-Glo luminescence; max response: stronger effect = lower value; note: nearly all actives have a fitted effect of over 50% in size; note: potency is the fitted concentration of half-maximal effect
Outline: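 Real-time viability in HEK293: signal arises when living cells convert a prosubstrate for NanoLuc in the medium, so luminescence tracks viable cell number. Compound (23 nL, DMSO) added 5 h post-seeding; kinetic reads at 0–40 h, 37 C.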

[10] = A CellTox Green Cytotoxicity Assay to monitor cytotoxicity in HEK293 cells - 24 hour (AID 1224875); note: nearly all actives have a fitted effect of over 45% in size
Outline: as §2

[11] = A CellTox Green Cytotoxicity Assay to monitor cytotoxicity in HepG2 cells - 16 hour (AID 1224876); note: nearly all actives have a fitted effect of over 45% in size
Outline: (§5)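 Cells and non-lytic dye reagent are dispensed together (600 HepG2 cells/well) and incubated 5 h before DMSO compound transfer. Kinetic fluorescence is then recorded in the same wells during 40 h at 37 C.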

[12] = qHTS RealTime-Glo MT Cell Viability Assay in HepG2 cells - 32 hour (AID 1224877); note: nearly all actives have a fitted effect of over 55% in size
Outline: as §1

[13] = A CellTox Green Cytotoxicity Assay to monitor cytotoxicity in HepG2 cells - 24 hour (AID 1224878); note: nearly all actives have a fitted effect of over 45% in size
Outline: as §5

[14] = A CellTox Green Cytotoxicity Assay to monitor cytotoxicity in HepG2 cells - 40 hour (AID 1224879); note: nearly all actives have a fitted effect of over 40% in size
Outline: as §5

[15] = qHTS assay to identify small molecule agonists of the hypoxia (HIF-1) signaling pathway (AID 1224846; active = well fitted activation curve with a large enough effect in the signal ratio in the repeat runs, not every such curve was filed as active; the % refers to the signal ratio)
Outline: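 Compounds from the Tox21 10K library, dissolved in DMSO, are tested for induction of a hypoxia response element–controlled beta-lactamase reporter in ME-180 cells. Exposure lasts 17 hrs at 37C after a 5 hr settling period, followed by CCF4-AM FRET substrate.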

[16] = qHTS assay to identify small molecule antagonists of the estrogen related receptor (ERR) signaling pathway from Tox21 library (AID 1224848); note: nearly all actives have a fitted effect of over 50% in size
Outline: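 Tox21 10K compounds in DMSO tested for ERR pathway antagonism in NTP's ERR cell line; 18 h, 37 C exposure; ONE-Glo luminescence.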

[17] = qHTS assay to identify small molecule agonists of the estrogen related receptor (ERR) signaling pathway from Tox21 library (AID 1224849; calls by dose curve; note: nearly all actives have a fitted effect of over 15% in size); details: ERR reporter cell line, ONE-Glo luciferase, 18 h; at 92.4 µM (top of the series) unless noted
Outline: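 Cells carrying the ERR reporter were plated and allowed to settle for 6 h, exposed to library compounds for 18 h at 37 C, then lysed with ONE-Glo and luminescence measured.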

[18] = qHTS RealTime-Glo MT Cell Viability Assay in HepG2 cells - 40 hour (AID 1224870); note: nearly all actives have a fitted effect of over 50% in size
Outline: as §4

[19] = qHTS RealTime-Glo MT Cell Viability Assay in HEK293 cells - 32 hour (AID 1224868)
Outline: as §3

Sequence of Thyrotropin receptor (Homo sapiens) (P16473 whole entry, looked up): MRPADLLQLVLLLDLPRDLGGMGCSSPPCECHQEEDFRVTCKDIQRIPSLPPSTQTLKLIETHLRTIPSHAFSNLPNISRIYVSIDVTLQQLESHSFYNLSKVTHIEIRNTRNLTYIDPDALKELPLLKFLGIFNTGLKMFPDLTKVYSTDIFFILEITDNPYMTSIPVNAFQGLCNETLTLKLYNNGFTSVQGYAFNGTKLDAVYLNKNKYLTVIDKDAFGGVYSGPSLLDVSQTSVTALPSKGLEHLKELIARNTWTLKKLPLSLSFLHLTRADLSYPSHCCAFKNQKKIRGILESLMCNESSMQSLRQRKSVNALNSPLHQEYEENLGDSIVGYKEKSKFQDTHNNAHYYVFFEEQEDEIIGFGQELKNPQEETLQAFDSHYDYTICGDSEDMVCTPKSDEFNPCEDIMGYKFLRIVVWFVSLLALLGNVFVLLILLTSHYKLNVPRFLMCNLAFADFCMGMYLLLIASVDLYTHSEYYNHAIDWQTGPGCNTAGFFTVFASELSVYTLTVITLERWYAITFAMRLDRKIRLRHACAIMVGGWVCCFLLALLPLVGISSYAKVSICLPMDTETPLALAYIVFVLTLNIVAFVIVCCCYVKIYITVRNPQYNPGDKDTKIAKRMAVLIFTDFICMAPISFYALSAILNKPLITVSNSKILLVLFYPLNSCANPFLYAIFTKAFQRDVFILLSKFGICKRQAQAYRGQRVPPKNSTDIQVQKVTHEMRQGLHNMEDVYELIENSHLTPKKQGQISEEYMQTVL

Question: What does the source list for O=C(CCNNC(=O)c1ccncc1)NCc1ccccc1?
Answer: Potency [1]: inactive; outcome [2]: inactive; Potency [3]: inactive; outcome [4]: inactive; outcome [5]: inactive; Potency [6]: inactive; Potency [7]: inactive; outcome [8]: inactive; max response [9]: 3.81%; outcome [10]: inactive; outcome [11]: inactive; outcome [12]: inactive; outcome [13]: inactive; Potency [14]: inactive

Question: For O=C1c2cccc3c2[C@H](CCC3)CN1[C@@H]1CN2CCC1CC2, which Potency [1] is on record?
Answer: inactive

Question: And the outcome [2]?
Answer: inactive

Question: What about the outcome [15] of the same compound?
Answer: inactive

Question: And the Potency [3]?
Answer: inactive

Question: And the Potency [16]?
Answer: inactive

Question: What about the activity change, positive = activation [17] of the same compound?
Answer: 20.8% [at 42.5 µM] (active)

Question: And the outcome [4]?
Answer: inactive

Question: And the outcome [5]?
Answer: inactive

Question: And the outcome [18]?
Answer: inactive

Question: And the Potency [6]?
Answer: inactive

Question: What about the Potency [7] of the same compound?
Answer: inactive

Question: What about the outcome [8] of the same compound?
Answer: inactive

Question: What about the Potency [9] of the same compound?
Answer: 6.01 µM (active)

Question: And the outcome [10]?
Answer: inactive

Question: What about the outcome [12] of the same compound?
Answer: inactive

Question: And the outcome [13]?
Answer: inactive

Question: And the Potency [14]?
Answer: inactive

Question: Which Potency [1] does the source give for CNS(=O)(=O)CCc1ccc2[nH]cc(C3CCN(C)CC3)c2c1 here?
Answer: inactive

Question: And the outcome [2]?
Answer: inactive

Question: What about the outcome [15] of the same compound?
Answer: inactive

Question: And the Potency [3]?
Answer: inactive

Question: And the outcome [4]?
Answer: inactive

Question: And the Potency [19]?
Answer: inactive

Question: And the outcome [5]?
Answer: inactive

Question: What about the Potency [6] of the same compound?
Answer: inactive

Question: And the Potency [7]?
Answer: inactive

Question: What about the outcome [8] of the same compound?
Answer: inactive

Question: What about the max response [9] of the same compound?
Answer: -4.37%

Question: What about the outcome [10] of the same compound?
Answer: inactive

Question: What about the outcome [12] of the same compound?
Answer: inactive

Question: What about the Potency [14] of the same compound?
Answer: inactive

Question: For NS(=O)(=O)c1ccc(NC(=O)CCC(=O)O)cc1, which Potency [1] is on record?
Answer: inactive

Question: And the outcome [2]?
Answer: inactive

Question: And the outcome [15]?
Answer: inactive

Question: And the Potency [3]?
Answer: inactive

Question: What about the outcome [4] of the same compound?
Answer: inactive

Question: What about the Potency [19] of the same compound?
Answer: inactive

Question: What about the outcome [5] of the same compound?
Answer: inactive

Question: What about the outcome [18] of the same compound?
Answer: inactive

Question: And the Potency [6]?
Answer: inactive

Question: What about the outcome [8] of the same compound?
Answer: inactive

Question: What about the max response [9] of the same compound?
Answer: 3.03%

Question: What about the outcome [10] of the same compound?
Answer: inactive

Question: And the outcome [11]?
Answer: inactive

Question: What about the outcome [12] of the same compound?
Answer: inactive

Question: And the Potency [14]?
Answer: inactive

Question: With CC(=O)NCCCCCC(=O)O as the compound, how does the Potency [1] read?
Answer: inactive

Question: And the outcome [2]?
Answer: inactive

Question: What about the outcome [15] of the same compound?
Answer: inactive

Question: What about the Potency [3] of the same compound?
Answer: inactive

Question: And the outcome [4]?
Answer: inactive

Question: What about the Potency [19] of the same compound?
Answer: inactive

Question: What about the outcome [5] of the same compound?
Answer: inactive

Question: What about the outcome [18] of the same compound?
Answer: inactive

Question: What about the Potency [6] of the same compound?
Answer: inactive

Question: What about the outcome [8] of the same compound?
Answer: inactive

Question: What about the max response [9] of the same compound?
Answer: 5.61%

Question: What about the outcome [10] of the same compound?
Answer: inactive

Question: What about the outcome [11] of the same compound?
Answer: inactive

Question: And the outcome [12]?
Answer: inactive

Question: And the Potency [14]?
Answer: inactive

Question: For CC(=O)N[C@@H](CCC(=O)O)C(=O)O, which Potency [1] is on record?
Answer: inactive

Question: What about the outcome [2] of the same compound?
Answer: inactive

Question: And the outcome [15]?
Answer: inactive

Question: And the Potency [3]?
Answer: inactive

Question: And the activity change, positive = activation [17]?
Answer: 5.46% [at 42.5 µM]

Question: And the outcome [4]?
Answer: inactive

Question: And the Potency [19]?
Answer: inactive

Question: What about the outcome [5] of the same compound?
Answer: inactive

Question: And the outcome [18]?
Answer: inactive

Question: And the Potency [6]?
Answer: inactive

Question: What about the Potency [7] of the same compound?
Answer: inactive

Question: And the outcome [8]?
Answer: inactive

Question: What about the max response [9] of the same compound?
Answer: 1.63%

Question: What about the outcome [10] of the same compound?
Answer: inactive

Question: And the outcome [11]?
Answer: inactive

Question: What about the outcome [12] of the same compound?
Answer: inactive

Question: What about the Potency [14] of the same compound?
Answer: inactive

Question: Which activation [1] does the source give for C[Si](C)=O here?
Answer: 1.85% [at 8.39 µM]

Question: And the activation (H2AX phosphorylation) [2]?
Answer: -1.6% [at 14 µM]

Question: What about the activation [15] of the same compound?
Answer: -1.19% [at 7.01 µM]

Question: And the activity change, negative = cytotoxicity [3]?
Answer: -6.59% [at 14 µM]

Question: And the activity change, positive = activation [17]?
Answer: 0.654% [at 8.39 µM]

Question: And the activity change, negative = cytotoxicity [4]?
Answer: 0.943% [at 6.97 µM]

Question: And the cytotoxicity [5]?
Answer: 2.11% [at 6.97 µM]

Question: What about the cytotoxicity increase [6] of the same compound?
Answer: 12.6% [at 6.97 µM]

Question: And the activity change, negative = cytotoxicity [7]?
Answer: 2.27% [at 6.97 µM]

Question: What about the viability change, negative = cytotoxic [8] of the same compound?
Answer: 1.52% [at 6.97 µM]

Question: And the max response [9]?
Answer: 0.522%

Question: What about the activity change [10] of the same compound?
Answer: 9.97% [at 6.97 µM]

Question: And the cytotoxicity [13]?
Answer: -4.98% [at 6.97 µM]

Question: And the cytotoxicity increase [14]?
Answer: -11.7% [at 6.97 µM]

Question: With CCCCCCCCCCCCCC as the compound, how does the Potency [1] read?
Answer: inactive

Question: And the outcome [2]?
Answer: inactive

Question: And the outcome [15]?
Answer: inactive

Question: And the Potency [3]?
Answer: inactive

Question: What about the Potency [16] of the same compound?
Answer: inactive

Question: And the activity change, positive = activation [17]?
Answer: 2.93%

Question: What about the outcome [4] of the same compound?
Answer: inactive

Question: What about the Potency [19] of the same compound?
Answer: inactive

Question: What about the outcome [5] of the same compound?
Answer: inactive

Question: And the Potency [6]?
Answer: inactive

Question: And the Potency [7]?
Answer: inactive

Question: And the outcome [8]?
Answer: inactive

Question: What about the max response [9] of the same compound?
Answer: 3.06%

Question: What about the outcome [10] of the same compound?
Answer: inactive

Question: And the outcome [11]?
Answer: inactive

Question: And the outcome [12]?
Answer: inactive

Question: What about the outcome [13] of the same compound?
Answer: inactive

Question: And the Potency [14]?
Answer: inactive
